According to PubChem BioAssay:
“And” between values parts separate entries of the source, which are not always exact repeats. Equal values may be shown once. This is one part of the list. The source made the active and inactive calls.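 The calls were made as follows, unless noted: active = mean inhibition above 46.68%, the untreated control wells mean plus 3 SD; inactive = the rest.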

Experiments:
[1] = molecular target: Nuclear receptor coactivator 3 (Homo sapiens) (UniProt Q9Y6Q9); assay: NCOA3 GAL4-fusion reporter inhibition – cell-based, luminescence, quadruplicate, confirmation (AID 588792;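 active = mean inhibition over 43.08%, the solvent-only control mean plus 3 SD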;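 also: 0% = DMSO treated cells and 100% = gossypol at 36 µM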); settings: HEK293 GAL4-SRC3 luciferase reporter, at 3.6 µM, hits give high values
Sequence of Nuclear receptor coactivator 3 (Homo sapiens) (Q9Y6Q9 whole entry, looked up, the tested form may be a part): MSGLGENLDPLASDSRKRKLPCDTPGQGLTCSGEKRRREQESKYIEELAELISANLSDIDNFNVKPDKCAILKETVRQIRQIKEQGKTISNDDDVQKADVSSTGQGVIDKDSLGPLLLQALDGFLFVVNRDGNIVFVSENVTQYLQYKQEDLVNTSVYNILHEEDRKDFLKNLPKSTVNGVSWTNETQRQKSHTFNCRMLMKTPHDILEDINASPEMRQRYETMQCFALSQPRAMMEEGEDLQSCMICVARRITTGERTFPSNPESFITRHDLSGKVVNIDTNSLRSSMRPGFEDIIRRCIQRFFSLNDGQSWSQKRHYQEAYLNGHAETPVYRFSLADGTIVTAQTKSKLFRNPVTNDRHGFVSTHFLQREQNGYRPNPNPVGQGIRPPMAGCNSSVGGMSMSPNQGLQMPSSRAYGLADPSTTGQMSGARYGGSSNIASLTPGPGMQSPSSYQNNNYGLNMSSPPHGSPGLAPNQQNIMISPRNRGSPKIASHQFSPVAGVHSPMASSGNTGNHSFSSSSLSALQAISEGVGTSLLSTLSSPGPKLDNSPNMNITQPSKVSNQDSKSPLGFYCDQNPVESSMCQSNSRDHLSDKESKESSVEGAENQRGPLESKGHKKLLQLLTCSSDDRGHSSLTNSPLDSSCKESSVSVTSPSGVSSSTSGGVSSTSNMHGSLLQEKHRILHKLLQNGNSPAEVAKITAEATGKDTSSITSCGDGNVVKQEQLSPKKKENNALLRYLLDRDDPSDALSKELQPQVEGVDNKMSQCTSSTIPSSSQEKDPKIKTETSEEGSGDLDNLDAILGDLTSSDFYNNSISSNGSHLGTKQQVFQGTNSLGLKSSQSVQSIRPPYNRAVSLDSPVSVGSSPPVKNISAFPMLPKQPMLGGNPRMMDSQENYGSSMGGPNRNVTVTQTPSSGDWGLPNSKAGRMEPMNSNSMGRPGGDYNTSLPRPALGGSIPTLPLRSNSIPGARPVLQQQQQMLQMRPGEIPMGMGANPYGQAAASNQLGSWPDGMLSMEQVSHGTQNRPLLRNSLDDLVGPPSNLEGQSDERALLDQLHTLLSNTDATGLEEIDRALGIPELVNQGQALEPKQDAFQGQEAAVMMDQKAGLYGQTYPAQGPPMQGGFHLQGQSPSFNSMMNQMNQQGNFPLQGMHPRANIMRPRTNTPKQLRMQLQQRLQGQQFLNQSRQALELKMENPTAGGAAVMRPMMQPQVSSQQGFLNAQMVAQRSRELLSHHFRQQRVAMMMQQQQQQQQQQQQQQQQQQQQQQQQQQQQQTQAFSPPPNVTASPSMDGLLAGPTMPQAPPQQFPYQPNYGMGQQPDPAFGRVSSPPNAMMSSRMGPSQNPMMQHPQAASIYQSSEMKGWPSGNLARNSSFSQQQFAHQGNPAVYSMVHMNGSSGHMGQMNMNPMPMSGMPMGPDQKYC

[2] = test system: transactivating tegument protein VP16 (Human herpesvirus 1), Gal4-VP16 luciferase reporter; assay: repression of VP16-driven luciferase reporter – cell-based, luminescence, high throughput, counter-screen for SRC3 inhibitor project (AID 588794; in the data active = inhibition above about 30%); settings: mammalian cells, at 3.6 µM, hits give high values
[3] = molecular target: Nuclear receptor coactivator 1 (Homo sapiens) (UniProt Q15788); assay: NCOA1 GAL4-fusion reporter inhibition – cell-based, luminescence, quadruplicate, confirmation (AID 588820); settings: HEK293 GAL4-SRC1 luciferase reporter, at 3.6 µM, hits give high values;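 also: 0% = DMSO wells and 100% = gossypol 36 µM treated wells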
Sequence of Nuclear receptor coactivator 1 (Homo sapiens) (Q15788 whole entry, looked up, the tested form may be a part): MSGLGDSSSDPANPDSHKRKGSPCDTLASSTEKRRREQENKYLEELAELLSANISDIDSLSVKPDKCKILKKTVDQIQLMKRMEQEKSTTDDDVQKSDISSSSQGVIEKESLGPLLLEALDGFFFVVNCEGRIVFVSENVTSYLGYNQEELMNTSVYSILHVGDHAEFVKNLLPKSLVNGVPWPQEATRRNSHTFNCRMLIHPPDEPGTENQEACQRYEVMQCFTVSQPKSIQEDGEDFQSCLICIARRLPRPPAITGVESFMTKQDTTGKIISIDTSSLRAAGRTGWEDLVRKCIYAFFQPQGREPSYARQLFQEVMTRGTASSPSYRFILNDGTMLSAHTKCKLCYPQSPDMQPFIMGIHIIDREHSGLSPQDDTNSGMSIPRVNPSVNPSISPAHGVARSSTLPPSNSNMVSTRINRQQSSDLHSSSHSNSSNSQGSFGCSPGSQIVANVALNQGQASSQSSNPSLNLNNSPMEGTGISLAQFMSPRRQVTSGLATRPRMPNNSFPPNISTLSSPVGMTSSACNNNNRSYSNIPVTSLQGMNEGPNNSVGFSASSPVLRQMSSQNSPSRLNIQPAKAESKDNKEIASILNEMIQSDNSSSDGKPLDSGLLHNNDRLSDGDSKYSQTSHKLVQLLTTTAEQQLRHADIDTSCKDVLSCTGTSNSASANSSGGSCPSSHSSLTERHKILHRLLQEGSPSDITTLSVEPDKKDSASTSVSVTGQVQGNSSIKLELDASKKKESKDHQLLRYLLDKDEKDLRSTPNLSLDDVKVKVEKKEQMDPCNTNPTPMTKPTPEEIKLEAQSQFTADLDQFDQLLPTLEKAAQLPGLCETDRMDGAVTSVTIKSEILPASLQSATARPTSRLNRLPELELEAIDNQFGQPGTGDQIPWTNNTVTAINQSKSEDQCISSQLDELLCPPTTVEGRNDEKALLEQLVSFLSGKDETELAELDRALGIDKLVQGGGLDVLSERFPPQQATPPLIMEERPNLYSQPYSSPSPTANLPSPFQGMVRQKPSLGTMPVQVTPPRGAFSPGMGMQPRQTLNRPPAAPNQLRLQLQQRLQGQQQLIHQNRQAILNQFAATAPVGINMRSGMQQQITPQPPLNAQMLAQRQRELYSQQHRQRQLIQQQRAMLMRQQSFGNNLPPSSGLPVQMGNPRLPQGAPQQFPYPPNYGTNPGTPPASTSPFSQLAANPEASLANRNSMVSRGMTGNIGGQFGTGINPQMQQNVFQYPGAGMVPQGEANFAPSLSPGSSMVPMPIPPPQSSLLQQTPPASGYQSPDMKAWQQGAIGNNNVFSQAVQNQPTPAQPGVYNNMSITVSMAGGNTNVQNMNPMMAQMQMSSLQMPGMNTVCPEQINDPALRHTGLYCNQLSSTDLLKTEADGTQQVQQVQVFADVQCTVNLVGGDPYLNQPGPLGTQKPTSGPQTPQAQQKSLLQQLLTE

[4] = repression of VP16-driven luciferase reporter – cell-based, luminescence, high throughput, counter-screen for SRC1 inhibitor project (AID 588824; in the data active = inhibition above about 25%); settings: cell-based VP16 transactivation luciferase luminescence; at 3.6 µM; hits give high values
[5] = StAR promoter reporter inhibitors, counter-screen for LRH-1 inverse agonist project, cell-based, luminescence, high throughput (AID 651611; in the data active = inhibition above about 28%); settings: StAR promoter luciferase reporter counterscreen, at 3.6 µM, hits give high values
[6] = molecular target: Nuclear receptor subfamily 5 group A member 2 (Homo sapiens) (UniProt O00482); assay: NR5A2 activity suppression in reporter cells – cell-based, luminescence, confirmation (AID 651613; in the data active = inhibition above about 42%;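 also: HEK293T cells co-transfected with LRH-1 and StAR promoter luciferase reporter; 0% = vehicle wells and 100% = parental cells lacking receptor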); settings: cell-based LRH-1 luciferase reporter, inverse agonism; at 3.6 µM; hits give high values
Sequence of Nuclear receptor subfamily 5 group A member 2 (Homo sapiens) (O00482 whole entry, looked up): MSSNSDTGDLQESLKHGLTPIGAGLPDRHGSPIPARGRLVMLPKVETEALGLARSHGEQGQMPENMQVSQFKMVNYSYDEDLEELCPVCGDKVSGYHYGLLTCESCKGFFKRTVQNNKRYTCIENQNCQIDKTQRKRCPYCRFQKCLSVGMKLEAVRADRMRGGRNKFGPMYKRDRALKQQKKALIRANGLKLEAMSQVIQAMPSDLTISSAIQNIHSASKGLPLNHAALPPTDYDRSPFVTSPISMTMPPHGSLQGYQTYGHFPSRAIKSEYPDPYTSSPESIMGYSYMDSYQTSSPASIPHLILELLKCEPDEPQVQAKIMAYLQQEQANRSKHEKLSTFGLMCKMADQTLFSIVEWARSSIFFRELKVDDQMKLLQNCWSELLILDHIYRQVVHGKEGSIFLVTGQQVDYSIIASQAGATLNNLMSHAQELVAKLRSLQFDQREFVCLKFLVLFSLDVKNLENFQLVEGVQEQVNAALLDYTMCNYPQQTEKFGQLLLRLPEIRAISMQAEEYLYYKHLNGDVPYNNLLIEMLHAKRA

[7] = molecular target: Steroidogenic factor 1 (Homo sapiens) (UniProt Q13285); assay: inverse agonism at SF1 nuclear receptor – cell-based, luminescence, high throughput, counter-screen for LRH-1 inverse agonist project (AID 651614; in the data active = inhibition above about 44%;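 also: cells cotransfected with StAR promoter reporter and SF1 expression vector; 0% = vehicle on cells with receptor and 100% = vehicle on cells lacking receptor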); settings: cell-based SF1 luciferase reporter, at 3.6 µM, hits give high values
[8] = compounds suppressing VP16-driven luciferase signal – cell-based, luminescence, high throughput, counter-screen for LRH-1 inverse agonist project (AID 651615; in the data active = inhibition above about 33%); settings: Gal4-VP16 luciferase reporter cells, at 3.6 µM, hits give high values
[9] = test system: transactivating tegument protein VP16 (Human herpesvirus 1); assay: compounds suppressing VP16-driven luciferase signal – cell-based, luminescence, single concentration, counter-screen for SRC2 inhibitor project (AID 652007; in the data active = inhibition above about 36%); settings: cell-based VP16 transactivation luciferase reporter, at 8.9 µM, hits give high values
[10] = molecular target: Nuclear receptor coactivator 2 (Homo sapiens) (UniProt Q15596); assay: inhibition of GAL4-SRC2 driven luciferase expression – cell-based, luminescence, HEK293, triplicate, confirmation (AID 652008;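 active = mean inhibition above 46.5%, the solvent-only control mean plus 3 SD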;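 also: 0% = DMSO-treated cells and 100% = Gossypol at 36 µM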); settings: HEK293 GAL4-SRC2 luciferase reporter, at 8.9 µM, hits give high values
Sequence of Nuclear receptor coactivator 2 (Homo sapiens) (Q15596 whole entry, looked up, the tested form may be a part): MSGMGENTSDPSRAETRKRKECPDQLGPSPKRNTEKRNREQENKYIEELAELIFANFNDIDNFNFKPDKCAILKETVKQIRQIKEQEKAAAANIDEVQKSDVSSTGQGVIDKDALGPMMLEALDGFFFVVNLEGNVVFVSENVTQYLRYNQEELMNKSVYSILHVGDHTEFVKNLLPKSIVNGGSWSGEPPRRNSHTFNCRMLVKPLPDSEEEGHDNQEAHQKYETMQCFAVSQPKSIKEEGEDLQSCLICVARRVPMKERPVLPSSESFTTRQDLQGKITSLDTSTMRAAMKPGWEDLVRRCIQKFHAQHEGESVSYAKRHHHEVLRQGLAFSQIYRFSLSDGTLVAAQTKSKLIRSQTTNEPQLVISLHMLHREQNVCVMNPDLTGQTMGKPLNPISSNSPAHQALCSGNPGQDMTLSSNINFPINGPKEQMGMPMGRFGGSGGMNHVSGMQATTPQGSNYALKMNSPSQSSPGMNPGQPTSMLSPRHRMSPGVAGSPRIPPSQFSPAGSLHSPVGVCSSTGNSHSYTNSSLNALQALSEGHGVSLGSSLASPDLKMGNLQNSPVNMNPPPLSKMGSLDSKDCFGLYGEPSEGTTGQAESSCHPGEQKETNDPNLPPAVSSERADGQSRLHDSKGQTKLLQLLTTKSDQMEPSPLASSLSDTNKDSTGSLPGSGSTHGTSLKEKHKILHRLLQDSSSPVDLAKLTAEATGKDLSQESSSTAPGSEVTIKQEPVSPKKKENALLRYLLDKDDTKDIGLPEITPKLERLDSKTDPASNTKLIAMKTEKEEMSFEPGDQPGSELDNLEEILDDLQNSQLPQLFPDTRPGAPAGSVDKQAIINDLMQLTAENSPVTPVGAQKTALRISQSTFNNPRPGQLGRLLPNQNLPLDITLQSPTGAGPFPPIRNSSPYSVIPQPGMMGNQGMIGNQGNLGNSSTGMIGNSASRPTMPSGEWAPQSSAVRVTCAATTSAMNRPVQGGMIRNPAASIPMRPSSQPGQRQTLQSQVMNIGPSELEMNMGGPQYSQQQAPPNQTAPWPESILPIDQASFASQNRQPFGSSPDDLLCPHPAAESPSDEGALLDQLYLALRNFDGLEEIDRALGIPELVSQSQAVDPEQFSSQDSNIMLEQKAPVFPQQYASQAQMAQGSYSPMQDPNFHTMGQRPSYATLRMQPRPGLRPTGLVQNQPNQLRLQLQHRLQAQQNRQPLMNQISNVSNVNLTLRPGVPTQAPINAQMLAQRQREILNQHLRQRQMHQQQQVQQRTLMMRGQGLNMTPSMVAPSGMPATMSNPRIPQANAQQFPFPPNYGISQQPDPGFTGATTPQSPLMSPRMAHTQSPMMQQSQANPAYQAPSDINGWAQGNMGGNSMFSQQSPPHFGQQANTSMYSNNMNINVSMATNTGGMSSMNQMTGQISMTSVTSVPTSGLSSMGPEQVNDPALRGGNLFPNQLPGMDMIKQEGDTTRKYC

[11] = VP16-driven transactivation reporter suppression – cell-based, luminescence, HEK293, counter-screen for COUP-TFII antagonist project (AID 687007; in the data active = inhibition above about 13%); settings: HEK293 Gal4-VP16 luciferase reporter, at 8.5 µM, hits give high values
[12] = molecular target: COUP transcription factor 2 (Homo sapiens) (UniProt P24468); assay: retest of COUP-TFII reporter suppressors – cell-based, luciferase reporter, HEK293, triplicate, confirmation (AID 687008;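 active = mean inhibition over three repeats above a set limit taken from the earlier primary screen, cut at about 38% in these data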;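 also: 100% = cells given the luciferase reporter alone without the COUP-TF2 vector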); settings: HEK293 NGFI-A luciferase reporter, luminescence; at 8.5 µM; hits give high values

Measured: inhibition

CC(C)(C)c1cc(C=C(C#N)C#N)cc(C(C)(C)C)c1O
active: [1] 64.3% | [2] 82.4% | [4] 81% | [5] 80.2% | [6] 102% | [7] 91.4% | [8] 88.2%
inactive: [3] 0.93%

COc1ccc(-c2cc(-c3ccccc3)[n+](C)c(-c3ccccc3)c2)cc1
inactive: [1] 35.9% | [3] 34.3%
active: [2] 57.7% | [4] 51.3% | [5] 60.2% | [6] 96% | [7] 84.5% | [8] 77.1%

N#CC1c2ccccc2-n2nncc2CN1Cc1cc(Cl)cc(Cl)c1 (centres undefined)
active: [1] 92.8% | [2] 84.7% | [3] 79.7% | [4] 90.4% | [5] 90.5% | [6] 106% | [7] 94.1% | [8] 94.3% | [9] 82.2% | [10] 84.5%

Cc1ccc(-c2cc(-c3ccc(C)cc3)[n+](C)o2)cc1
inactive: [3] -3.35% | [5] 27.6%
active: [1] 62.4% | [2] 47.2% | [4] 47.1% | [6] 78.7% | [7] 65.7% | [8] 67.3%

COC1CC2C=C(C)C=CC=CC(=O)NC(c3ccccc3)CC=CCCC(O)CC(=O)C2=C1O (centres undefined)
inactive: [3] 29.9%
active: [1] 75.1% | [2] 84% | [4] 84.7% | [5] 81.7% | [6] 107% | [7] 95.6% | [8] 89.8%

CC[C@@]1(O)C(=O)OCc2c1cc1n(c2=O)Cc2cc3c(NC(=O)CN)cccc3nc2-1
active: [1] 61.8% | [3] 55.3% | [5] 42.7% | [6] 70% | [7] 59.3%
inactive: [2] 9.37% | [4] -2.11% | [8] 9.93%

CC(C)c1oc(=O)cc2c1[C@@H](O)[C@H]1OC(=O)[C@@]3(C)CC[C@@H](O)[C@@]2(C)C13 (some centres undefined)
inactive: [1] 40.9% | [2] 7.55% | [3] -2.23% | [4] 10%
active: [5] 71.4% | [6] 86.2% | [7] 72.3% | [8] 53.6%

O=c1[nH]c2ccccc2n1C1CCN(C(c2cccc3ccccc23)c2nnnn2Cc2ccccc2)CC1 (centres undefined)
inactive: [1] 13.1% | [2] 8.16% | [3] -24.4% | [4] -4.89% | [6] 18.9% | [7] 28.4% | [8] 9.13%
active: [5] 53.6%

NC(=O)c1cn(C2OC(CO)C(O)C2O)c2ncnc(N)c12 (centres undefined)
active: [1] 96.2% and 97.7% | [2] 97.7% and 97.3% | [3] 90% and 90.1% | [4] 97.9% and 96% | [5] 94.2% and 95% | [6] 109% and 110% | [7] 96.8% and 98% | [8] 95.5% and 97.3% | [9] 65% and 66.1% | [10] 67.3% and 73.3%

CC(=O)OC1CC(OC2C(O)CC(OC3C(O)CC(OC4CCC5(C)C(CCC6C5CC(O)C5(C)C(C7=CC(=O)OC7)CCC65O)C4)OC3C)OC2C)OC(C)C1OC1OC(CO)C(O)C(O)C1O (centres undefined)
inactive: [10] 28.8%
active: [1] 97.8% | [2] 88.9% | [3] 73.8% | [4] 86.5% | [5] 95% | [6] 109% | [7] 97.9% | [8] 89.4% | [9] 64.3%

C[C@H]1[C@@H](OS(=O)(=O)O)C[C@@H]2C[C@H]([C@@H](O)c3cc(=O)[nH]c(=O)[nH]3)NC3=NC[C@H]1N32
active: [1] 88.3% | [2] 71% | [3] 58% | [4] 70.5% | [5] 92.3% | [6] 107% | [7] 95.2% | [8] 76.8%

CC(=NCc1ccc(F)cc1)c1c(O)n(C)c(=O)n(C)c1=O
inactive: [1] 11% | [3] 12.8%
active: [2] 49.6% | [4] 49.7% | [5] 39.6% | [6] 51.4% | [7] 73% | [8] 62.8%

O=C1NC2C(=CC(O)C(O)C2O)c2cc3c(c(O)c21)OCO3 (centres undefined)
active: [1] 97.4% | [2] 96.1% | [3] 94.7% | [4] 94.7% | [5] 95.7% | [6] 109% | [7] 98% | [8] 96% | [9] 79.3% | [10] 75.6%

COc1cc2cc(C(=O)N3CC(COS(C)(=O)=O)c4ccc(O)cc43)[nH]c2c(OC)c1OC (centres undefined)
active: [1] 97.5% | [2] 96.2% | [3] 96% | [4] 95.7% | [5] 98% | [6] 111% | [7] 99.2% | [8] 98.2%

CC(=O)OC[C@]12CCC(C)=C[C@H]1O[C@@H]1[C@H](O)[C@@H](OC(C)=O)[C@@]2(C)[C@]12CO2
active: [1] 98.8% | [2] 97.9% | [3] 98% | [4] 97.8% | [5] 96% | [6] 109% | [7] 98% | [8] 97.1% | [9] 78.3% | [10] 73%

C[C@@H]1O[C@@H](O[C@@H]2C=C3CCC4C(CC[C@]5(C)[C@@H](c6ccc(=O)oc6)CC[C@]45O)[C@@]3(C)CC2)[C@H](O)[C@H](O)[C@H]1O (some centres undefined)
active: [1] 97.5% | [2] 90.9% | [3] 84.9% | [4] 89.9% | [5] 97% | [6] 110% | [7] 98.9% | [8] 96.5% | [9] 74.1% | [10] 60.1%

Cc1ccc(-c2cc(-c3ccc(C)cc3)[n+](-c3ccccc3)c(-c3ccc(C)cc3)c2)cc1
active: [1] 79.8% | [2] 82.6% | [3] 48.3% | [4] 80.6% | [5] 84.5% | [6] 111% | [7] 94.8% | [8] 95%

CN(C)c1ccc(/C=C/C=C/c2sc3ccccc3[n+]2C)cc1
active: [2] 38.5% | [4] 30.4% | [5] 35.2% | [6] 54.1% | [7] 63% | [8] 56.9%
inactive: [1] 22.8% | [3] 27.4%

CC1=CC2OC3CC4OC(=O)C=CC=CC(C(C)O)OCC(O)C5(C)OC5C(=O)OCC2(CC1O)C4(C)C31CO1 (centres undefined)
active: [1] 98.6% | [2] 96.2% | [3] 96.5% | [4] 95.1% | [5] 94.8% | [6] 108% | [7] 96.5% | [8] 96.2% | [9] 82.1% | [10] 73.5%

CC12CCC3C(CCC4(O)CC(O)CCC34C=NO)C1(O)CCC2C1=COC(=O)C1 (centres undefined)
inactive: [10] 29.4%
active: [1] 94.5% | [2] 84.4% | [3] 61.1% | [4] 82.2% | [5] 96.3% | [6] 110% | [7] 98.2% | [8] 89.2% | [9] 54.3%

CC12CCC3C(CCC4(O)CC(O)CCC34C=O)C1(O)CCC2C1=CC(=O)OC1 (centres undefined)
active: [1] 90% | [2] 67.4% | [4] 67.5% | [6] 109% | [7] 96.2%
inactive: [3] 14.4%

CCC(C)C1NC(=O)C(NC(=O)C(CC(C)C)N(C)C(=O)C2CCCN2C(=O)C(C)O)C(C)OC(=O)C(Cc2ccc(OC)cc2)N(C)C(=O)C2CCCN2C(=O)C(CC(C)C)NC(=O)[C@H](C)C(=O)[C@H](C(C)C)OC(=O)CC1O (some centres undefined)
active: [1] 99.5% | [2] 98.2% | [3] 98.5% | [4] 98.1% | [5] 96.4% | [6] 111% | [7] 98.4% | [8] 99% | [9] 82.2% | [10] 79.6%

CC(=O)OC1CC2OC3C=C(C)CCC3(C)C1(C)C21CO1 (centres undefined)
active: [1] 98.2% | [2] 95.5% | [3] 94.2% | [4] 95.1% | [5] 95.2% | [6] 111% | [7] 98% | [8] 96.8% | [9] 82.5% | [10] 76.1%

C[C@]12CC[C@H]3[C@@H](CC[C@]4(O)C[C@@H](O)CC[C@]34C=O)[C@@]1(O)CC[C@@H]2C1=CC(=O)OC1
active: [1] 92.8% | [2] 81.1% | [3] 46.8% | [4] 79.7% | [6] 110% | [7] 98.7%

O=C(Nc1ccc(OC(=O)N2CCCCC2)cc1)N1CCOCC1
inactive: [1] 24.1% | [2] 1.46% | [3] 9.87% | [4] -2.66% | [6] 19.7% | [7] 37.9% | [8] 14.3% | [9] 35%
active: [5] 29.4% | [10] 68.5%

COC1C(O)C(C)OC(OC2CCC3(C=O)C(CCC4C3CCC3(C)C(C5=CC(=O)OC5)CCC43O)C2)C1O (centres undefined)
active: [1] 96.8% | [2] 89.2% | [3] 81.5% | [4] 88.7% | [5] 93.6% | [6] 110% | [7] 97.2% | [8] 93% | [11] 51% | [12] 76.3%

CC1CCOC(=O)C=CC=CC(=O)OC2CC3OC4C5OC5(C)C(O)CC4(COC(=O)C1O)C2(C)C31CO1 (centres undefined)
active: [1] 98.8% | [2] 97.3% | [3] 97.2% | [4] 97.1% | [9] 80.4% | [10] 75.2%

CCOc1ccc(-c2cc(C)[n+](CCN(CC)CC)c(-c3ccc(OCC)cc3)c2)cc1
active: [1] 68.1% | [2] 80.8% | [3] 67.7% | [4] 81.7% | [5] 73.6% | [6] 105% | [7] 93.8% | [8] 90% | [11] 19.5% | [12] 62%

CC(=O)OC1(C)CC(C)C(=O)C(C(O)CC2CC(=O)NC(=O)C2)C1 (centres undefined)
active: [1] 98% | [2] 96.7% | [3] 93.5% | [4] 95.6% | [5] 94.8% | [6] 110% | [7] 97.5% | [8] 95.8% | [9] 80.1% | [10] 71.5%
